# Screening data: PubChem BioAssay, National Center for Advancing Translational Sciences (NCATS)
# A selection: hits, their analogues and other compounds. The true share with any hit is near 7.9%.
# KB-V1 cytotox: qHTS assay for MDR1-selective chemotherapeutics: Primary screen using the drug-selected MDR subline cells KB-V1. KB-V1 MDR cells viability, CellTiter-Glo, 72 h. Potency, µM (highest dose often 46.1 µM), hits mostly cytotoxic. 400,000 tested, 3.4% active. AID 1347076, 2019; also: nearly all actives have a fitted effect of over 60% in size
#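 Drug-selected KB-V1 cells, grown in DMEM lacking phenol red with 10% FBS, receive compound titrations; after three days at 37 degrees C, surviving cell ATP is quantified by CellTiter-Glo luminescence and responses normalized and curve-fitted.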
# HT1080 IDH1KD tx: qHTS for induction of synthetic lethality in tumor cells producing 2HG: qHTS for the HT-1080-IDH1KD cell line | 360,000 tested, 2% active | HT-1080 IDH1 knockdown viability, ATP luminescence, 48 h | Potency, µM (highest dose often 46.1 µM), hits mostly cytotoxic
#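 % activity derives from luminescence (CellTiter-Glo), normalised to DMSO and no-cell wells. HT-1080-IDH1KD cells, 750/well, had 48 h compound exposure at 37 °C.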
# SW480 rereplic: A quantitative high throughput screen for small molecules that induce DNA re-replication in SW480 colon adenocarcinoma cells; SW480 DNA re-replication, Hoechst DNA content imaging, 48 h; Potency, µM (series often up to 46.1 µM), hits mostly activators; 340,000 tested, 1.8% active; AID 624297, 2012; also: nearly all actives have a fitted effect of over 55% in size
#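 Image-based read-out: total Hoechst fluorescence of nuclei (405 nm excitation, 500-530 nm emission), with hits raising the fraction of high-intensity nuclei. SW480 colon cells incubated 48 hr with compounds at 37 C.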
# HT1080-NT tox: qHTS for induction of synthetic lethality in tumor cells producing 2HG: qHTS for the HT-1080-NT fibrosarcoma cell line | HT-1080-NT fibrosarcoma viability, CellTiter-Glo ATP luminescence, 48 h | Potency, µM (titrated, usually from 46.1 µM), hits mostly cytotoxic | 360,000 tested, 1.6% active;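 also: NT is the 2HG producing partner of a matched IDH1 knockdown line; nearly all actives have a fitted effect of over 55% in size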
#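 Viability of the 2HG-overproducing fibrosarcoma line after 48 hours of compound exposure at 37 degrees C was determined by luminescence with CellTiter-Glo, and concentration-effect curves were then fitted and categorized.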
# KB-3-1 tox: qHTS assay for MDR1-selective chemotherapeutics: Primary screen using the parental adenocarcinoma cell KB-3-1. KB-3-1 viability, CellTiter-Glo ATP luminescence, 72 h. Potency, µM (highest dose often 46.1 µM), usual class: cytotoxic. 400,000 tested, 1.4% active; also: nearly all actives have a fitted effect of over 60% in size
#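 Multi-concentration cytotoxicity screen in KB-3-1 cells grown in DMEM lacking phenol red with 10% FBS. After 72 h at 37 °C with compound, ATP-dependent luminescence was recorded.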
# MCF10A rereplic: A quantitative high throughput screen for small molecules that induce DNA re-replication in MCF 10a normal breast cells; 350,000 tested, 2.9% active; MCF 10A DNA re-replication, Hoechst nuclear intensity, 48 h; Potency, µM (titrated, usually from 46.1 µM), most hits filed as activators; also: nearly all actives have a fitted effect of over 50% in size
# A number is an active result; – = inactive; ? = inconclusive; · = no result given. Calls follow the shape of the dose curve; as a rule, active = well fitted curve in the direction sought with a large enough effect; inconclusive = small, poorly fitted or top-dose-only effect, or another doubt; inactive = no such curve, though single readings can be large; an effect the other way counts as inactive or inconclusive.
SMILES,KB-V1 cytotox,HT1080 IDH1KD tx,SW480 rereplic,HT1080-NT tox,KB-3-1 tox,MCF10A rereplic
CCOc1ccc(NC(=O)CCn2c(-c3ccc(F)cc3)cc(C(C)=O)c2C)cc1,–,·,·,·,–,·
C[C@@H]1CCCCO[C@@H](CN(C)CC2CCCCC2)[C@@H](C)CN([C@H](C)CO)C(=O)c2cc(NS(=O)(=O)c3ccc(Cl)cc3)ccc2O1,?,?,·,16µM,?,·
CC(=O)NC1CC2CCCC(C1)N2C(=O)Nc1ccc(Cl)cc1 (configuration not stated),–,–,·,–,–,·
COc1ccc(-c2nc(N)nc(C(F)(F)F)c2-c2cscn2)c(O)c1,–,–,–,–,–,–
CC(C)(C)OC(=O)[C@H](Cc1ccccc1)NC(=O)c1[nH]cnc1C(=O)Nc1ccccc1F,21µM,?,·,–,?,·
O=C(NC(=S)Nc1ccc(N2CCOCC2)cc1)c1ccc2c(c1)OCCO2,?,–,?,–,–,–
Clc1cccc(-c2nc3ccc(Cl)cn3c2Cc2ccsc2)c1,–,–,·,–,–,·
c1ccc(-c2cc3c(N4CCN(c5ncccn5)CC4)ncnc3s2)cc1,?,–,–,–,–,?
CCc1nn(CCCC(=O)N2CCN(c3cc(Cl)ccc3C)CC2)c(=O)c2cc3occc3n12,–,·,·,·,–,·
O=C(Nc1ccccc1N1CCOCC1)c1cc(-c2ccco2)nc2ccccc12,?,–,–,?,?,?
COc1ccc(N(CC(=O)N2CCC(Cc3ccccc3)CC2)S(C)(=O)=O)cc1,?,–,5.8µM,–,–,?
Brc1ccc(CN2CCN(Cc3c[nH]c4ccccc34)CC2)cc1,?,21µM,?,23µM,?,?
O=C(/C=C/c1ccccc1Cl)c1ccccc(=O)c1O,18µM,12µM,12µM,12µM,21µM,10µM
Cc1ccc(-n2c(SCC(=O)OC(C)C)nnc2-c2ccccn2)cc1,21µM,–,–,–,–,–
Cc1ccc(C)c(S(=O)(=O)N2CCCC2CNC(=O)C(=O)NCc2ccccc2C)c1 (configuration not stated),–,–,3.66µM,–,–,–
O=C(NC1CCCCC1)N(CCO)Cc1cc2cc3c(cc2[nH]c1=O)OCCO3,–,–,–,–,–,–
COc1ccccc1N(C)c1cc2c(c3c1ccn3C)C1CCC2O1 (configuration not stated),–,?,·,23µM,?,·
O=C1CCC2=C1C(c1ccccc1Cl)N=C(Nc1nc3ccccc3o1)N2 (configuration not stated),–,·,·,·,–,·
NC/C=C/C(=O)O,·,·,–,·,·,–
C=CC(=O)N1C/C(=C/c2ccc(Cl)cc2)C(=O)/C(=C\c2ccc(Cl)cc2)C1,–,2.9µM,1.5µM,5.8µM,?,?
Cc1ccc(-c2nc(C(=O)NCc3ccc(Cl)cc3)c3n2CCCCC3)cc1,13µM,·,·,·,?,·
CCCc1[nH]n(-c2ccc(F)cc2)c(=O)c1C=Nc1cccc(F)c1,?,15µM,?,7.3µM,5.8µM,?
COc1cc2c(C#N)c(N3CCCCC3)nc(N)c2c(N)n1,8.2µM,?,–,?,?,?
C[n+]1ccccc1/C=C1\Sc2ccccc2N1CCO,–,?,–,–,21µM,–
COc1cc(/C=C/C(=O)c2ccc(C)cc2)ccc1OCC#N,15µM,21µM,16µM,?,?,?
SMILES,KB-V1 cytotox,HT1080 IDH1KD tx,SW480 rereplic,HT1080-NT tox,KB-3-1 tox,MCF10A rereplic
O=C(O)CCN1CC2([N+](=O)[O-])C=CC(=O)C([N+](=O)[O-])(C1)C2CC(=O)c1ccccc1 (configuration not stated),–,–,–,–,–,–
CSc1ccc(CNc2ncc(-c3ccccc3)n2C)cc1,–,·,·,·,?,·
O=C(NCC(c1ccc(Cl)cc1)N1CCCCC1)c1ccc(F)cc1 (configuration not stated),–,·,·,·,–,·
CCCCN1C(=N)N([C@@H](C)CN2CCC[C@H]2CN2C(N)=NC[C@H]2CC(C)C)C[C@H]1[C@H](C)CC,–,–,–,–,–,–
CC(=O)c1cc2ccc(O)cc2oc1=O,–,–,18µM,–,–,21µM
Cc1nc(Nc2ccc(Cl)c(Cl)c2)sc1C(=O)Nc1ccccc1,–,–,–,?,?,23.1µM
NC(=O)c1c(NC(=O)C(=O)N2CCOCC2)sc2c1CCCC2,–,–,–,–,–,–
COc1cccc(NC(=O)CN2C(=O)NC3(CCc4ccccc43)C2=O)c1 (configuration not stated),–,–,–,–,–,–
O=C(N/N=C/c1ccc(Cl)c([N+](=O)[O-])c1)c1cc(-c2ccc3c4c(cccc24)CC3)n[nH]1,?,8.2µM,?,5.2µM,?,?
Cc1cccc(CN2CCN(C(c3ccccc3)c3ccc(Cl)cc3)CC2)c1 (configuration not stated),?,?,–,?,–,23µM
Cn1c(=O)c2c(n3cnnc13)-c1ccccc1CC21CCCC1,23µM,–,–,–,–,–
Cc1cc(C)cc(N(C(=O)CNC(=O)c2ccco2)C(C(=O)NC2CCCCC2)c2cccnc2)c1 (configuration not stated),–,–,–,–,–,–
COc1ccc(Br)cc1CN1CCSCC1,–,–,–,–,–,–
NNc1nc2c(-c3cccc(C(F)(F)F)c3)nnn2c2ccccc12,?,21µM,3.7µM,21µM,?,2.9µM
Cc1ccc(N2C(=O)NC(NS(=O)(=O)c3ccccc3)(C(F)(F)F)C2=O)cc1C (configuration not stated),–,–,–,–,–,–
Nc1cccnc1S(=O)(=O)c1cccc(C(F)(F)F)c1,–,–,2.9µM,–,–,–
Nc1ccn(C2OC(COP(=O)(O)O)C(O)C2O)c(=O)n1 (configuration not stated),?,–,0.65µM,–,?,?
CC(=O)n1cc(N(C(=O)CCl)c2ccc(C)cc2)c2ccccc21,?,2.91µM,?,2.31µM,18.4µM,14.6µM
C[C@@H]1CN([C@H](C)CO)C(=O)c2cccc(NC(=O)NC3CCCCC3)c2O[C@@H]1CN(C)C(=O)Nc1ccc(C(F)(F)F)cc1,–,?,?,?,?,?
Cc1cc(C)c2c(N)c(C(=O)Nc3ncc(C)s3)sc2n1,?,?,?,?,–,9.2µM
Cc1cc(C(=O)Nc2c(C)nn(Cc3c(Cl)cccc3Cl)c2C)no1,9.2µM,?,–,?,–,–
COc1ccc(-c2c(-c3ccsc3)oc3ccc(N4CCOCC4)cc23)cn1,–,–,–,–,–,18.4µM
